Laboratory results as given in PubChem BioAssay (NCATS).
Inconclusive results are not listed. Unless noted, calls follow the shape of the dose curve; as a rule, active = well fitted curve in either direction with a large enough effect (not every such curve was filed as active); inconclusive = small, poorly fitted or top-dose-only effect, or another doubt; inactive = flat fitted curve, though single readings scatter.

Columns and labels:
[1] = AP1 Signaling Pathway (AID 357); conditions: ME-180 AP-1-bla reporter, EGF-induced, beta-lactamase ratio, 5 h; at 17.2 µM (top of the series) unless noted;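 also: ME-180 reporter cells stimulated with EGF at its EC50 level; % is scaled to controls: 0 for no effect and ±100 for the full control effect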
In short: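 Titration-series screen for positive or negative modulators of EC50 EGF-induced signaling in ME-180 cells carrying an AP-1-driven beta-lactamase reporter. After 5 hours at 37 degrees Celsius, CCF4 460nm/530nm emission ratio gave %Activity; AC50 values derived.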

[2] = NFAT Signaling Pathway (AID 444); conditions: Jurkat NFAT-bla M1, carbachol, beta-lactamase ratio, 5 h; at 17.2 µM (top of the series) unless noted;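 also: carbachol stimulus at about its EC50 of 1 µM final; % is scaled to controls: 0 for no effect and ±100 for the full control effect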
In short: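 Read-out: CCF4 FRET ratio (460 nm/530 nm) after 1 h RT dye loading, used for %activity and AC50 from titration series. Cells: Jurkat NFAT-β-lactamase/M1 line, treated with compound plus 1 uM carbachol for 5 h, 37 °C.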

[3] = Stat Signaling Pathway (AID 446); conditions: ME-180 SIE beta-lactamase reporter, IL-6 stimulated, 5 h; at 17.2 µM (top of the series) unless noted;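 also: ME-180 cervical cancer cells given 40 pM IL-6 alongside compound; SIE-controlled beta-lactamase reporter measured as 460/530 nm FRET emission ratio; % is scaled to controls: 0 for no effect and ±100 for the full control effect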
In short: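 Screening format detects activators and inhibitors alike: ME-180 SIE-bla cells stimulated at 40 pM IL-6 for 5 hrs with compound, then dual-emission beta-lactamase read at 405 nm excitation.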

[4] = molecular target: Glucocorticoid receptor (Homo sapiens) (UniProt P04150); assay: GR-GFP Redistribution (AID 450;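 active = compounds whose dose series gives a full or clear partial fitted curve of increased nuclear translocation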; also: potency is read from the fitted curve at half-maximal effect)
Sequence of Glucocorticoid receptor (Homo sapiens) (P04150 whole entry, looked up): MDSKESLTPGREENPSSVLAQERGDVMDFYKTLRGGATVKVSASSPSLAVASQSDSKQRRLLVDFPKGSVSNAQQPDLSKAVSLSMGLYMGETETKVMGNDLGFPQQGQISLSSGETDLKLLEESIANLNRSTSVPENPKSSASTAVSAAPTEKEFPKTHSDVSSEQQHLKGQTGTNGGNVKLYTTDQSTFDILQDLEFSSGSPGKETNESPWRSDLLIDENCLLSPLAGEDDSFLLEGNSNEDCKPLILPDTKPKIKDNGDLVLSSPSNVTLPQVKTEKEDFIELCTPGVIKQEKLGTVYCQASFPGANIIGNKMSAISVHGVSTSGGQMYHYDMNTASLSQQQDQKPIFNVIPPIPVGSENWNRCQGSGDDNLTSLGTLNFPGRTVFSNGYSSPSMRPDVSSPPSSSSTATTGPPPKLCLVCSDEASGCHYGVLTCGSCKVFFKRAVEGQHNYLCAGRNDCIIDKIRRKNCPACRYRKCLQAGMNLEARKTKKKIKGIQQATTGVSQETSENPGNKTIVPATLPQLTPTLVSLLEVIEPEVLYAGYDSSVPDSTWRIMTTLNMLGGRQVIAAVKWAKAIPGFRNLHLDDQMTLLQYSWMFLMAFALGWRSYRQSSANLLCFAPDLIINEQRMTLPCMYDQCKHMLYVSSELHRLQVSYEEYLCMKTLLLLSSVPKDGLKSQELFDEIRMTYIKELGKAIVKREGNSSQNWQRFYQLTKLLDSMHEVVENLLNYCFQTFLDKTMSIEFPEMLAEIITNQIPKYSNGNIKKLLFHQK

CCN(CC)CCN1C(=O)C(O)=C(C(C)=O)C1c1ccc(OC)c(OC)c1 (stereo unspecified)
inactive: activity change, negative = inhibition [1] 1.74% | activity change, negative = inhibition [2] 3.09% | activity, negative = inhibition [3] -2.04% | Potency [4] > 20.6 µM

O=P(O)(c1ccccc1)c1ccccc1O
inactive: activity change, negative = inhibition [1] 6.62% | activity change, negative = inhibition [2] 7.27% | activity, negative = inhibition [3] 8.28% | Potency [4] > 20.6 µM

CC(C)C1Cc2c(sc3c2c(=O)n(Cc2ccccc2)c2nncn32)CO1 (stereo unspecified)
inactive: activity change, negative = inhibition [1] -0.408% | activity change, negative = inhibition [2] -11.6% | activity, negative = inhibition [3] -3.52% | Potency [4] > 20.6 µM

COc1ccc2[nH]cc(C(=O)CN(C)CCc3ccc(OC)c(OC)c3)c2c1
inactive: activity change, negative = inhibition [1] -10.3% | activity change, negative = inhibition [2] 11.6% | activity, negative = inhibition [3] 6.57% | Potency [4] > 20.6 µM

Cc1cc(-c2ccc(F)cc2)nc2cc(C(N)=O)nn12
inactive: activity change, negative = inhibition [1] -15.1% | activity change, negative = inhibition [2] -2.99% | activity, negative = inhibition [3] -7.09% | Potency [4] > 20.6 µM

Cc1ccc(N(CN2C(=O)NC(C)(C)C2=O)CN2C(=O)NC(C)(C)C2=O)cc1
inactive: activity change, negative = inhibition [1] 5% | activity change, negative = inhibition [2] 15.5% | activity, negative = inhibition [3] 5.53% | Potency [4] > 20.6 µM

CC1(C(=O)CSc2n[nH]c(-c3ccccc3Cl)n2)CCC(=O)O1 (stereo unspecified)
inactive: activity change, negative = inhibition [1] 6.38% | activity change, negative = inhibition [2] 4.32% | activity, negative = inhibition [3] 0.984% | Potency [4] > 20.6 µM

Clc1ccc(-c2cn3c(n2)CCC3)cc1
inactive: activity change, negative = inhibition [1] 4.83% | activity change, negative = inhibition [2] -26.9% | activity, negative = inhibition [3] 7.31% | Potency [4] > 20.6 µM

Cc1cc(C(=O)O)c(CSc2ncn[nH]2)o1
inactive: activity change, negative = inhibition [1] 12.5% | activity change, negative = inhibition [2] 19.7% | activity, negative = inhibition [3] 8.82% | Potency [4] > 20.6 µM

CN(C)/C=C1\N=C(c2cccs2)OC1=O
inactive: activity change, negative = inhibition [1] 4.03% | activity change, negative = inhibition [2] 6.03% | activity, negative = inhibition [3] 13.9% | Potency [4] > 20.6 µM

CCOC(=O)c1oc2cc(O)cc(C)c2c(=O)c1-c1cscn1
inactive: activity change, negative = inhibition [1] 0.0813% | activity change, negative = inhibition [2] 11.5% | activity, negative = inhibition [3] -0.432% | Potency [4] > 20.6 µM

O=C(CN1C(=O)c2ccccc2C1=O)NCc1ccncc1
inactive: activity change, negative = inhibition [1] -3.15% | activity change, negative = inhibition [2] -0.713% | activity, negative = inhibition [3] 5.8% | Potency [4] > 20.6 µM

COc1ccccc1OCC(=O)Nc1ccc(S(=O)(=O)Nc2cc(C)nc(C)n2)cc1
inactive: activity change, negative = inhibition [1] -4.5% | activity change, negative = inhibition [2] -9.32% | activity, negative = inhibition [3] -5.19% | Potency [4] > 20.6 µM

CC(C)Cn1cnc2c(c1=O)c1nc3ccccc3nc1n2Cc1ccc2c(c1)OCO2
inactive: activity change, negative = inhibition [1] -7.49% | activity change, negative = inhibition [2] 8.7% | activity, negative = inhibition [3] -6.69% | Potency [4] > 20.6 µM

CCOC(=O)CSc1nc(-c2ccncc2)ccc1C#N
inactive: activity change, negative = inhibition [1] -1.16% | activity change, negative = inhibition [2] -7.89% | activity, negative = inhibition [3] 3.41% | Potency [4] > 20.6 µM

Cc1cc(C)cc(CC2CC(=O)N(c3cc(C)on3)C2=O)c1 (stereo unspecified)
inactive: activity change, negative = inhibition [1] -8.62% | activity change, negative = inhibition [2] -3.65% | activity, negative = inhibition [3] -12.9% | Potency [4] > 20.6 µM

COc1ccc(OC)c(C2/C(=C(/O)c3cnn(-c4ccccc4)c3C)C(=O)C(=O)N2CCN(C)C)c1 (stereo unspecified)
inactive: activity change, negative = inhibition [1] 0.346% | activity change, negative = inhibition [2] 4.77% | activity, negative = inhibition [3] 3.03% | Potency [4] > 20.6 µM

Cc1nc(SC2C=CS(=O)(=O)C2)n[nH]1 (stereo unspecified)
inactive: activity change, negative = inhibition [1] 5.25% | activity change, negative = inhibition [2] 11.6% | activity, negative = inhibition [3] 2.19% | Potency [4] > 20.6 µM

CC1(C)CC(=O)C(CCCN2C(=O)c3ccccc3C2=O)C(=O)C1
inactive: activity change, negative = inhibition [1] 8.1% | activity change, negative = inhibition [2] 2.72% | activity, negative = inhibition [3] 16.7% | Potency [4] > 20.6 µM
